# Test results as given in ChEMBL document CHEMBL4513216, “Probing the Open Global Health Chemical Diversity Library for Multistage-Active Starting Points for Next-Generation Antimalarials” (ACS Infect Dis, 2020).
# About 8,600 (12%) of roughly 69,000 compounds showed an effect of 50% or more. What follows is part of a selection rich in strong results, with near analogues and random picks from the rest.
# System: Plasmodium berghei
# Test: Screen against P. berghei liver stage (PbLuc), transformed with Luciferase, at 10uM
# Type: functional, HepG2
# Details: tested at 10 uM
row,SMILES,INHIBITION
1,O=C(Nc1ccnc2ccnn12)c1ccc(N2CCC(O)CC2)cc1,38.1%
2,c1cncc(CN(CCCn2ccnc2)CC2CCOC2)c1 (centres undefined),44.8%
3,Cn1ncc2c1C(COCC1CC1)CN(Cc1ccncc1)C2 (centres undefined),22.2%
4,CN1C(=O)C(C)(C)COc2cc(NS(=O)(=O)c3ccccc3F)ccc21,22.3%
5,CC(C)c1nnsc1CN1CCc2[nH]nc(-c3ccc(Cl)cc3)c2C1,50.1%
6,Cc1noc(C)c1CN1Cc2ccnn2CC(C(=O)NCC2CC2)C1 (centres undefined),85.8%
7,CCN(CC(C)O)C(=O)Nc1cnn(CCOC)c1 (centres undefined),29.8%
8,COCCc1noc(CN2C(=O)OC[C@@H]2C(C)C)n1,55.9%
9,CN(C)[C@@H]1CCN(C(=O)c2ccccn2)[C@H]1Cc1cnn(C)c1,20.6%
10,CC(C)CNC(=O)CNC(=O)Nc1cccc(Cl)c1-n1cccn1,-29.2%
11,CCc1ncc2c(n1)CN(c1cc(N3CCN(C)CC3)nc(N)n1)C2,19.7%
12,CCOC(=O)CCNC(=O)N1CCCC(CNC(=O)c2ccco2)C1 (centres undefined),15.7%
13,CCCNC(=O)COc1ccc(-c2ccccc2)nc1,-91.3%
14,Cc1ccc(N(C)[C@@H]2CC[C@@H]3CN(C(=O)Cc4cccs4)C[C@@H]32)nn1,-3.02%
15,CCc1nc(CN2CCN(C(=O)c3cnccn3)CC2)cs1,9.94%
16,OC(COCc1ccccc1F)CN1CCC(Cn2cccn2)CC1 (centres undefined),46.3%
17,CCOCCN1CCN(c2ccc(CN(C)C)cn2)CC1,7.24%
18,c1cncc(CN2CCc3ncnc(NCCc4c[nH]cn4)c3CC2)c1,38.3%
19,Cc1nc(CO[C@H]2CN(C(=O)c3cccn3C)[C@@H]3COC[C@H]23)cs1,38.5%
20,CNC(=O)NC(=O)CCN1CCCC1c1nc(C2CCCCC2)co1 (centres undefined),-11.3%
21,COc1ccccc1OC1CCN(c2ccncc2)CC1,-2.93%
22,CN(C)C(=O)CN1CCC(c2cncc(-c3cccc(Cl)c3)n2)CC1,0.301%
23,CSc1ccc(OCCN2CCC(n3cncn3)CC2)cc1,27.6%

row,SMILES,INHIBITION
1,CC(C)Nc1n[nH]c2nc(C3CCN(C(=O)c4ccccn4)C3)ccc12 (centres undefined),-7.66%
2,COc1ccc(CNc2nc(C3CC3)no2)cc1OC,25.6%
3,COc1ccc(-c2cc(C(=O)NCCCn3ccnc3C)n(C)n2)cc1,18.3%
4,CC(C)c1ccc(OCCC(=O)N2CCCC(C(N)=O)C2)cc1 (centres undefined),4.18%
5,CCN(CCNC(=O)c1ccccc1Br)C1CC1,-2.42%
6,Cc1nc(CO[C@H]2CN(C(=O)c3ccc[nH]3)[C@@H]3COC[C@H]23)cs1,13.1%
7,CCC(=O)NCC(=O)NCC1(O)CCC(C(C)(C)C)CC1 (centres undefined),38.3%
8,Cc1nc2c(c(NCCc3nccs3)n1)CCN(CC1CC1)CC2,64.1%
9,O=S(=O)(Cc1ccccc1F)NC(CO)c1ccco1 (centres undefined),45.1%
10,CN(C)C1COC2(CCN(Cc3nccs3)CC2)C1 (centres undefined),11.5%
11,Cc1nc(C)n(CC2CN(CCC(=O)N3CCCCC3)CCO2)n1 (centres undefined),21.5%
12,CCn1nc(C)cc1C(=O)OCCNc1ncnc2ccccc12,83.2%
13,Cc1ccc(-n2cccn2)cc1S(=O)(=O)N1C[C@H](C2CC2)[C@@H](N)C1,59.5%
14,CN(C)C(=O)N1CCC2(CC1)NC(=O)c1ccccc12,-13.9%
15,Cc1noc(C)c1CN1CCN(Cc2nc(C3CC3)no2)CC1,72.2%
16,Nc1nnc(C2CC(=O)N(c3ccccc3)C2)s1 (centres undefined),44.9%
17,CCC(=O)N1CCC2(CC1)COCCN2Cc1ccc(F)cc1,66%
18,O=C(CCN1CCN(c2ccc3nncn3n2)CC1)N1CCCCC1,-19.9%
19,Cc1noc(NCc2cn(C)nc2-c2ccncc2)n1,19.4%
20,COCc1nc(-c2ccc(S(=O)(=O)N3CCCC3)cc2)cs1,61%
21,O=c1[nH]c2cn(-c3cccc(F)c3)c(=O)n2n1Cc1ccc(Cl)cc1,28.7%
22,CCn1ncc2c1CCCC2NCc1ccc(OC)c(F)c1 (centres undefined),21.5%
23,Cc1ccc(NCc2ccccc2C#N)cc1-n1cnnn1,10.6%

row,SMILES,INHIBITION
1,O=C(O)Cn1nc(C2CC2)c2c(-c3ccco3)ccnc21,22%
2,CCCNC(=O)c1cccc(CNCc2csc(C(C)C)n2)c1,55.1%
3,CCOc1ccc(Cl)cc1CCNC(=O)c1ccc(=O)n(C)c1,-10.8%
4,O=C(c1n[nH]c2c1CCN(Cc1nccs1)C2)N1CCCC1,18.1%
5,O=C1C(N2CC[C@@H](O)C2)CCCN1Cc1cccc(C(F)(F)F)c1 (some centres undefined),77.8%
6,Fc1cnc(N2CCOCC3(CCCN(c4cnccn4)C3)C2)nc1 (centres undefined),-13.7%
7,O=C(c1cnco1)N1CCC(Cc2cnc3ccccc3c2)CC1,14.4%
8,Cc1nc(CN2CCOC(Cn3cccn3)C2)nc2ccccc12 (centres undefined),-31.8%
9,O=C(c1ccc2[nH]nnc2c1)N1C[C@H](O)[C@]2(CCCO2)C1,4.41%
10,Cc1cnn(CC2CN(CC(=O)Nc3ccncc3)CCO2)c1 (centres undefined),11.2%
11,Cc1nc(CN(C)C2CCN(Cc3nc4ccccc4s3)C2)no1 (centres undefined),60%
12,CN(Cc1nc(Cc2cccc(F)c2)no1)C1CCOCC1,-24.2%
13,COC[C@@H]1CCC[C@]12CN(Cc1ccco1)CCO2,8.67%
14,COC(=O)c1ccn(COc2ccccc2Cl)n1,-15.5%
15,CC(C)N1CCOC(CC(=O)N2CCCN(Cc3cccs3)CC2)C1 (centres undefined),28.5%
16,CC(=O)N1CCCC2(CCN(c3ccccc3)C2=O)C1 (centres undefined),2.58%
17,O=C(CCn1cccn1)N1C[C@H]2CC[C@@H](C1)N(Cc1ccccn1)C2=O,8.47%
18,CCc1noc(C(C)N(C)CC(=O)Nc2ccccc2Cl)n1 (centres undefined),21.7%
19,COc1ncccc1CN1C[C@H]2C[C@@H](C(=O)NCC3CC3)N(C)[C@H]2C1,29.7%
20,c1ccc(-n2nnnc2NCc2ccc3c(c2)OCO3)cc1,64.5%
21,CCc1cccc(N2CCC(NC(=O)C3CCOCC3)CC2)c1,21.5%
22,Cc1ccc(C(=O)NCc2cc(F)ccc2N2CCCN(C)CC2)o1,42.1%
23,CCc1cc(NC(=O)C2CCCN(C(=O)NCC(C)C)C2)[nH]n1 (centres undefined),19.3%
